Some test systems named below: NCI-H23 lung; NCI-H226 lung; NCI-H322M lung; HOP-62 NSCLC; NCI-H460 lung; HOP-92 NSCLC; NCI-H522 lung; A549/ATCC NSCLC; 786-0 renal; COLO 205 colon.
What all share (assay): NCI-60 one-dose screen, 48 h (100 = growth as untreated, 0 = no growth, -100 = all killed)
What all share (conditions): 10 µM unless noted

We go through 12 compounds from PubChem BioAssay (NCI).

The structures appear in SMILES notation. About 83,000 compounds went through this panel and 20% of them were active in at least one assay; those are over-represented in the sample as a whole.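 Assay: single dose, 48 h. Readout: percent growth (0 = no net growth; negative = cell death). Active: <10.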 A number with no mark means an inactive call. Calls of active or inactive are those of the source.

`CCOC(=O)Nc1ccc2c(c1)/C(=N\NC(=S)NC)c1ccccc1-2`: the growth in the experiment on NCI-H23 lung is 93.8%; in the experiment on NCI-H226 lung it was 107%; with NCI-H322M lung it was 92.3%; in the experiment with HOP-62 NSCLC it was 108%; with NCI-H460 lung it was 65.1%; in the experiment on HOP-92 NSCLC, 85.9%. Also, the growth with NCI-H522 lung is 68%; in the experiment with A549/ATCC NSCLC, 55.7%; in the experiment with 786-0 renal, 64.4%; in the experiment with COLO 205 colon, 106%.

Take `O=C(CCNCc1ccccc1)c1ccccc1`: the growth was 106% with NCI-H23 lung; 102% in the experiment with NCI-H226 lung; 110% with NCI-H322M lung; 104% with HOP-62 NSCLC; 110% in the experiment with NCI-H460 lung; 120% in the experiment with HOP-92 NSCLC. Besides, the growth in the experiment with NCI-H522 lung is 101%; in the experiment on A549/ATCC NSCLC it was 101%; with 786-0 renal, 108%; with COLO 205 colon, 111%.

Take `O=C1COCCN1c1ccc(NCc2cn(Cc3cccc4ccccc34)c3ccccc23)cc1`: the growth with NCI-H23 lung was 84%; in the experiment with NCI-H226 lung, 5.06% (active); in the experiment on NCI-H322M lung, 91.5%; in the experiment with HOP-62 NSCLC, 84.3%; in the experiment on NCI-H460 lung, 64.4%; with HOP-92 NSCLC, 72.6%. Also, the growth with NCI-H522 lung is 86.3%; with A549/ATCC NSCLC it was 87.7%; in the experiment on 786-0 renal, 98.8%; in the experiment on COLO 205 colon, 93.6%.

As to `Cc1cc(SC#N)ncn1`, the growth is 103% in the experiment with NCI-H23 lung; 99% with NCI-H226 lung; 103% with NCI-H322M lung; 98.2% in the experiment on HOP-62 NSCLC; 99.5% with NCI-H460 lung; 106% in the experiment with HOP-92 NSCLC. Further, the growth with NCI-H522 lung was 92.3%; in the experiment on A549/ATCC NSCLC, 93.5%; in the experiment on 786-0 renal, 109%; with COLO 205 colon it was 115%.

Regarding `CCN(CCO)CCC(=O)c1ccc([N+](=O)[O-])cc1`, the growth with NCI-H23 lung is 102%; in the experiment on NCI-H226 lung, 99.5%; in the experiment on NCI-H322M lung, 101%; in the experiment on HOP-62 NSCLC, 109%; in the experiment on NCI-H460 lung, 111%; in the experiment with HOP-92 NSCLC, 92.9%. For the same compound, the growth with NCI-H522 lung was 100%; in the experiment on A549/ATCC NSCLC, 103%; in the experiment with 786-0 renal, 103%; with COLO 205 colon it was 116%.

`O=C(N/N=C/c1ccc([N+](=O)[O-])cc1)c1ccc(Br)o1`: the growth in the experiment on NCI-H23 lung was 95.5%; in the experiment on NCI-H226 lung, 100%; in the experiment with NCI-H322M lung it was 129%; in the experiment with HOP-62 NSCLC it was 119%; in the experiment with NCI-H460 lung it was 105%; in the experiment on HOP-92 NSCLC, 101%. Moreover, the growth is 88.5% with NCI-H522 lung, 92.7% in the experiment with A549/ATCC NSCLC, 91.7% in the experiment on 786-0 renal and 116% with COLO 205 colon.

Consider `CC1(C)[C@@H](NOCCCN)CC[C@]2(C)[C@H]3C(=O)C=C4[C@@H]5C[C@](C)(C(=O)O)CC[C@]5(C)CC[C@@]4(C)[C@]3(C)CC[C@@H]12`, for which the growth in the experiment with NCI-H23 lung was -39.4% [100 µM] (active); in the experiment with NCI-H226 lung it was -44.8% [100 µM] (active); in the experiment with NCI-H322M lung it was -94.4% [100 µM] (active); in the experiment on HOP-62 NSCLC it was -84.4% [100 µM] (active); with NCI-H460 lung, -67.2% [100 µM] (active); in the experiment with HOP-92 NSCLC, -71.8% [100 µM] (active). Further, the growth is -57.7% [100 µM] (active) in the experiment on NCI-H522 lung, -27.4% [100 µM] (active) with A549/ATCC NSCLC, -78.6% [100 µM] (active) in the experiment on 786-0 renal and -68.2% [100 µM] (active) in the experiment on COLO 205 colon.

With `COc1ccccc1S(=O)Nc1ccccc1` (stereo not given), the growth is 104% with NCI-H23 lung; 102% in the experiment on NCI-H226 lung; 94.9% in the experiment with NCI-H322M lung; 124% in the experiment on HOP-62 NSCLC; 93.6% in the experiment on NCI-H460 lung; 98.5% in the experiment with HOP-92 NSCLC. In addition, the growth in the experiment with NCI-H522 lung is 74.9%; in the experiment on A549/ATCC NSCLC, 74.4%; with 786-0 renal, 103%; in the experiment with COLO 205 colon it was 117%.

As to `C[C@@H](NC(=O)[C@@H](CC(=O)N1CCC(N2CCCCC2)CC1)N1C(=O)[C@@H](N2C(=O)OC[C@@H]2c2ccccc2)[C@H]1/C=C/c1cccc(Cl)c1)c1ccccc1`, the growth in the experiment on NCI-H23 lung is 87.8%; in the experiment with NCI-H226 lung, 89.8%; in the experiment with NCI-H322M lung, 82.1%; with HOP-62 NSCLC it was 87.6%; in the experiment with NCI-H460 lung, 13.3%; in the experiment on HOP-92 NSCLC it was 58.3%. The growth in the experiment on NCI-H522 lung was 64.2%; in the experiment on A549/ATCC NSCLC it was 63.9%; in the experiment with 786-0 renal, 65%; in the experiment with COLO 205 colon, -54.6% (active).

With `O=C1Nc2ccccc2/C1=C/C(=O)c1ccc(N2CCOCC2)cc1`, the growth is 87.4% in the experiment on NCI-H23 lung; 100% in the experiment with NCI-H226 lung; 104% with NCI-H322M lung; 100% in the experiment with HOP-62 NSCLC; 101% with NCI-H460 lung; 71.9% in the experiment with HOP-92 NSCLC. The growth in the experiment on NCI-H522 lung was 35.7%; in the experiment with A549/ATCC NSCLC, 96%; with 786-0 renal, 94.1%; in the experiment on COLO 205 colon it was 101%.

In the case of `Cc1ccc(-n2nc3n(/c2=N\C(=O)NS(=O)(=O)c2ccc(C)cc2)CCN3C2=NCCN2)cc1`, the growth in the experiment on NCI-H23 lung is 106%; in the experiment with NCI-H226 lung, 95.3%; in the experiment on NCI-H322M lung, 105%; in the experiment on HOP-62 NSCLC, 93.4%; in the experiment on NCI-H460 lung, 106%; in the experiment on HOP-92 NSCLC, 104%. Further, the growth is 88.6% in the experiment with NCI-H522 lung, 95.4% in the experiment with A549/ATCC NSCLC, 99.4% with 786-0 renal and 115% with COLO 205 colon.

`CCOC(=O)c1nn(C2CCCCO2)c2ccc(NC(=O)CSc3nc4ccccc4c(=O)[nH]3)cc12` (stereo not given): the growth in the experiment with NCI-H23 lung was 102%; in the experiment on NCI-H226 lung, 97.6%; with NCI-H322M lung, 92.5%; in the experiment with HOP-62 NSCLC, 88.2%; in the experiment with NCI-H460 lung, 98.9%; in the experiment on HOP-92 NSCLC, 92.5%. Moreover, the growth with NCI-H522 lung is 100%; in the experiment with A549/ATCC NSCLC, 99.4%; with 786-0 renal it was 91%; in the experiment on COLO 205 colon, 126%.
